Data from PMC4336329 (PLoS ONE, 2015).
About 14,000 (4.5%) of roughly 310,000 compounds showed an effect of 50% or more. The effect is printed as a negative number. The list comes from a sample in which strong results are over-represented; it also holds similar structures and randomly drawn compounds.

Target: human ether-à-go-go-related gene (hERG) potassium channel (human, UniProt Q12809)
Assay: primary screen, population patch clamp on CHO cells stably expressing hERG; higher = less effect of the substance
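Also: peak tail current of the secondary pulse compared with the same well before compound.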

human ether-à-go-go-related gene (hERG) potassium channel, sequence (Q12809 whole entry, looked up): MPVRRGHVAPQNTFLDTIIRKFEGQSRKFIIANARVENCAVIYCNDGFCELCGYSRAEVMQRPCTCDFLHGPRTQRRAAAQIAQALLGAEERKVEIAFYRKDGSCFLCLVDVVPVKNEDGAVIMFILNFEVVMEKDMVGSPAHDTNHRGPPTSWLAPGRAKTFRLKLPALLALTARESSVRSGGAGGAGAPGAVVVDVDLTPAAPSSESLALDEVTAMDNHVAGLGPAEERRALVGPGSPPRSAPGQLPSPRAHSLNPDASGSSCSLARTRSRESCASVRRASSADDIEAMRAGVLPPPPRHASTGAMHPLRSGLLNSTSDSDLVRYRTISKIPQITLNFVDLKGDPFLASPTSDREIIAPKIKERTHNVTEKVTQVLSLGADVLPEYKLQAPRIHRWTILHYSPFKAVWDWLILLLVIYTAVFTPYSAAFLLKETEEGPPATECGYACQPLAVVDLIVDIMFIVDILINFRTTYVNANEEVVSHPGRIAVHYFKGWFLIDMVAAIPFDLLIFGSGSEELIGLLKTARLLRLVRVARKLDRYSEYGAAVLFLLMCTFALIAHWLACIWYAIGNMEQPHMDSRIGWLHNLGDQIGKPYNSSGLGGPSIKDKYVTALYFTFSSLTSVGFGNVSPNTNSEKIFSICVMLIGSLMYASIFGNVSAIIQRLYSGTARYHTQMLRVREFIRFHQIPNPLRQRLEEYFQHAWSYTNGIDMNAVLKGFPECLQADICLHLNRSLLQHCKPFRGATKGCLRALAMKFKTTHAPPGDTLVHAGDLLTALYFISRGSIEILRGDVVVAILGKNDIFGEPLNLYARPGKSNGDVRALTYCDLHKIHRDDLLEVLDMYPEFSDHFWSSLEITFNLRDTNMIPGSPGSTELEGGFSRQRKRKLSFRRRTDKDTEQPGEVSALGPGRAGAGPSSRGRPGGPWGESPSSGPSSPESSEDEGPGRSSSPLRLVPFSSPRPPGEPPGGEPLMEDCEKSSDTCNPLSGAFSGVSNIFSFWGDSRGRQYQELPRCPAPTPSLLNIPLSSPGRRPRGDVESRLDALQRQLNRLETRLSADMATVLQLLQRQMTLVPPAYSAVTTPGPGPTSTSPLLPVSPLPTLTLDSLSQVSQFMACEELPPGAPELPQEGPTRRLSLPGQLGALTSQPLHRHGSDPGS

| Compound | hERG current change (%, negative = inhibition) at 10uM [%] |
| --- | --- |
| O=C(CC1C(=O)NCCN1Cc1ccc(F)c(F)c1)NCCCn1ccnc1 (stereo not shown) | 19 |
| COc1cccc(S(=O)(=O)N2CCN(c3ccccc3F)CC2)c1 | -6.35 |
| O=C(c1ccc2n[nH]nc2c1)N1CCN(c2ccc(C(F)(F)F)cn2)CC1 | -26.7 |
| O=C(NCCc1ccccc1)C1(S(=O)(=O)c2ccc(Cl)cc2)CC1 | 6.29 |
| COC(=O)c1ccc(NC(=O)C[n+]2ccccc2)cc1.[Cl-] | 11.9 |
| O=C(c1ccc(Cn2cc(Cl)c([N+](=O)[O-])n2)cc1)N1CCN(Cc2ccccc2)CC1 | -12.5 |
| COc1c(C)cccc1C(=O)NCc1ccc2c(c1)OCO2 | -2.64 |
| CCOC(=O)Nc1cccc(NC(=O)c2cc(OC)cc(OC)c2)c1 | -53.7 |
| COC(=O)c1sccc1NC(=O)c1cc(-c2ccc(C)cc2C)nc2ccccc12 | 6.94 |
| CCCNC(=O)c1ccc2nc(-c3ccccc3)c(-c3ccccc3)nc2c1 | 9.38 |
| O=C(Cc1ccccc1)NCC(=O)Nc1ccccc1Br | 16.8 |
| COC(=O)CCC(=O)OC1(C)C(=O)C2=CN(Cc3ccccc3)C(c3ccc(OC)cc3)=CC2=C(Br)C1=O (stereo not shown) | 2.01 |
| COCCCn1c(Cc2csc(Nc3ccc(F)cc3)n2)nnc1SCC(N)=O | -5.91 |
| COc1ccc(CNC(=O)Cn2cc([N+](=O)[O-])cn2)cc1 | 16.1 |
| CCCc1cc(=O)oc2cc(OCC(=O)N3CCC(C(N)=O)CC3)ccc12 | -6.67 |
| COc1cc(OC)c(NS(=O)(=O)c2cn(C)cn2)cc1Cl | 5.67 |
| Cc1ccccc1C(=O)Nc1nnc(-c2cccnc2)o1 | 18.4 |
| CCCc1nnc(SCC(=O)Nc2ccc(OC)cc2)o1 | 28.8 |
| Cn1cnnc1SCC(=O)Nc1nc(-c2ccccc2)cs1 | -4.33 |
| CCOC(=O)C1=C(COC(=O)COc2ccc(Br)cc2)NC(=O)NC1C (stereo not shown) | 2.16 |
| CCCc1cc(=O)oc2c3c(cc(OCC(=O)NCCCn4ccnc4)c12)OC(C)(C)CC3 | -73.9 |
| CCN(CCCNC(=O)CC(C(=O)N1CCc2ccccc21)n1ccnc1)c1ccccc1 (stereo not shown) | -45.6 |

| Compound | hERG current change (%, negative = inhibition) at 10uM [%] |
| --- | --- |
| COCCCn1c(=O)c2sccc2n2c(CCCC(=O)N(C)Cc3ccco3)nnc12 | -22.8 |
| NC(=O)c1ccc(NC(=O)CN2CCN(c3ccc(Cl)cc3)CC2)cc1 | -51.3 |
| O=C(NCCN1CCOCC1)c1cc2ccccc2oc1=O | -1.87 |
| Cc1ccccc1C(=O)N1CCN(c2ccc(NC(=O)c3ccco3)cc2)CC1 | 5.43 |
| Cc1ccccc1C(=O)N1CCC(C(=O)Nc2ccc3c(c2)OCCO3)CC1 | 5.7 |
| CCC(=O)c1ccc(OCC(=O)N2CCc3cc(OC)c(OC)cc3C2)cc1 | -33.2 |
| CCOc1ccc(C(=O)Nc2ccc3nc(N4CCN(CC)CC4)cc(C)c3c2)cc1 | -23 |
| O=C(NCCC(=O)N1CCCC1)c1ccccc1Cl | 22 |
| COc1cc(CNCCc2ccccc2F)ccc1OCc1ccc(Cl)nc1.Cl | -49.5 |
| O=C(COc1ccc(S(=O)(=O)N2CCOCC2)cc1)NCC1CCCO1 (stereo not shown) | -15.1 |
| O=C(NCc1nnc2c3ccccc3c(-c3ccccc3)nn12)c1ccc(Cl)cc1 | -52.4 |
| CCN1CCc2c(sc(NC(=O)C3CCCCC3)c2C(=O)OC)C1.Cl | -17.4 |
| COc1cccc(C2=NC(C)(C)NC(c3ccccc3O)C2)c1 (stereo not shown) | 2.64 |
| COc1ccc(CNC(=O)CN(C(=O)c2csnn2)c2ccc(F)cc2)cc1 | -5.15 |
| CCOc1cc(S(=O)(=O)NCC2CCCO2)ccc1F (stereo not shown) | 13.8 |
| CCN1CCCC1Cn1cnc2c([nH]c3ccc(C)cc32)c1=O (stereo not shown) | -70 |
| C=CCc1ccc(OCC(O)CN2CCN(Cc3ccccc3)CC2)c(OC)c1.Cl (stereo not shown) | -77 |
| CCCCCCC(=O)Nc1c2c(nc3ccccc13)N(C)CC2 | -68 |
| Cc1noc(C(=O)Nc2ccc(F)c(Cl)c2)c1Cl | 8.86 |
| Cn1c(N)c(C(=O)COC(=O)/C=C/c2ccc(OC(F)F)cc2)c(=O)n(C)c1=O | 3.23 |
| Cc1ccc(S(=O)(=O)N(C)CC(=O)Nc2ccncc2)cc1 | -8.2 |
| CN(C(=O)COC(=O)/C=C/c1cn(-c2ccccc2)nc1-c1ccc2c(c1)OCCO2)C1CCS(=O)(=O)C1 (stereo not shown) | -3.86 |

| Compound | hERG current change (%, negative = inhibition) at 10uM [%] |
| --- | --- |
| CC(C)C(=O)N1CCN(c2ccc(NC(=O)c3ccc4c(c3)OCCO4)cc2Cl)CC1 | -15 |
| O=C(c1ccccc1)N1CCN(C(=O)c2ccccc2)C1c1ccccc1 | 4.53 |
| O=C(NCCN1CCN(Cc2ccccc2)CC1)c1ccc(CS(=O)(=O)c2ccc(Br)cc2)o1 | -79.8 |
| Nc1c(C(=O)NCCN2CCOCC2)c2nc3ccccc3nc2n1-c1cccc(F)c1 | -33.2 |
| COc1ccc(C(CCNC(C)c2ccccc2)C(C)C)cc1 (stereo not shown) | -4.48 |
| COc1ccc(CCNC(=O)c2cc3c(=O)n4ccccc4nc3n(CCCN3CCOCC3)c2=N)cc1OC | -75.1 |
| CCOC(=O)c1cc2c(=O)n3ccccc3nc2n(C(C)C)c1=NC(=O)c1ccncc1 | -67.5 |
| COc1cc(NC(=O)C2CC(c3cccc(Br)c3)=NO2)cc(OC)c1OC (stereo not shown) | -11.6 |
| O=C(NCCCn1ccnc1)C(Cc1ccccc1)N1C(=O)c2ccccc2C1=O (stereo not shown) | -34.5 |
| Cc1ccc(-c2ccc(=O)n(CC(=O)NCCCN3CCCCC3C)n2)cc1 (stereo not shown) | -10.3 |
| COC(=O)C1=C(c2ccc(F)cc2OCc2ccccc2)C[C@@H]2CC[C@H]1N2C(=O)NCc1ccc(F)cc1 | -5.76 |
| COc1ccc(-c2nnnn2-c2ccccc2OC)cc1 | -9.02 |
| O=C(CN1CCN(C/C=C/c2ccccc2)CC1)NC(=O)NC1CCCCC1 | -74.8 |
| COc1cccc(OC)c1C(=O)OCC(=O)NCC(C)C | 24.7 |
| O=C(CSc1nnc(-c2cccs2)n1Cc1ccccc1)NCc1ccc2c(c1)OCO2 | -75.8 |
| Cc1cc(NCCCN(C)C)n2c(nc3ccccc32)c1C#N | -1.49 |
| CC(C)(C)C1CCc2c(C(=O)NNC(=O)/C=C/C(=O)O)csc2C1 (stereo not shown) | 10.3 |
| Cc1ccc(S(=O)(=O)N2CCN(C(=O)CN3CCN(C)CC3)C2)cc1 | 14.1 |
| CCCCC[C@H]1CN(CCCC)C(=O)[C@@H]1CC(=O)NCc1ccccc1 | -73.5 |
| CCOC(=O)c1cnc2ccc(OCC)cc2c1N1CCN(c2ccccc2)CC1 | 13.9 |
